From PubChem BioAssay AID2315 (National Center for Advancing Translational Sciences (NCATS), 2010) come the findings set out here.

In all, about 290,000 compounds went through this assay and about 27,000 (9.3%) were called active. For the sample, actives were picked, then their nearest neighbours and some compounds at random. A number with no mark means an inactive call. Cut-off read from the data, not from the text of the source: active = inhibition mostly above about 28% (no sharp cut-off); inactive = mostly below about 43%.

A short description of the assay: A qHTS for Small Molecule Inhibitors of Shiga Toxin. Note: 0% is about no effect. To be noted: Vero cells, Shiga toxin protein synthesis inhibition reporter; at 38.7 µM, active compounds read high. In general terms: qHTS replaces the single test concentration by a dilution series.
In general, inhibition refers to the relative decrease from the control value, in per cent. As for `N#C/C=C/N1CCN(Cc2ccc3c(c2)OCO3)CC1`, the inhibition is -6.62%.
In the case of `CN(CC(=O)Nc1c(Cl)cccc1Cl)C(=O)CNC(=O)C1CCCCC1`, the inhibition was 8.74%.
The same measure for `COc1cccc2[nH]c(C(=O)NCCc3ccccc3)cc12`: 67.7% (active); for `NC(=O)c1c(NC(=O)c2ccccc2)sc2c1CCCC2`: 68.2% (active).
On to `CCc1ccc(/C=C2\SC(N3CCOCC3)=NC2=O)cc1`, for which the inhibition was 42.9%.
For `COc1ccc(/C=N/Nc2nc3ccccc3c(=O)[nH]2)cc1` the value was 60.8% (active).
With `O=C(CN1CCC(NC(=O)Nc2ccccc2)CC1)Nc1cccc([N+](=O)[O-])c1`, the inhibition was -6.37%.
Consider `Cc1ccc2nc(-c3ccc(NC(=O)CN(C)S(=O)(=O)c4ccccc4)cc3)sc2c1`, for which the inhibition was 84.9% (active).
Turning to `CC1CN(C(=S)Nc2ccc(Br)cc2Cl)CC(C)O1` (centres undefined), the inhibition was -7.71%.
The same measure for `CCOc1ccc(NC(=O)Nc2cc(C)on2)cc1`: 91.1% (active).
For `COc1ccc(NC(=O)CC2COc3ccccc3O2)c(OC)c1` (centres undefined), the inhibition is 25%.
On to `Cc1csc(Nc2ccc(Cl)cc2)[n+]1-c1ccc(Cl)cc1`, for which the inhibition was 19.3%.
The same measure for `CN1CCN(C(=O)CCc2nc(-c3ccc(Cl)cc3)no2)CC1`: 42.8%; for `CCN(CC)CCCNC(=O)COc1ccc2oc3c(c2c1)CCCC3`: -7.61%.
The same measure for `CC(=O)c1ccc(S(=O)(=O)NCc2nnnn2-c2ccccc2)cc1`: -2.55%; for `COc1ccccc1NC(=O)C1CCCN1S(=O)(=O)c1ccc(Cl)cc1` (centres undefined): 23.6%.
The same measure for `COC(=O)c1ccc(CNC(=O)C2CCC(=O)N(Cc3cccc(F)c3)C2)cc1` (centres undefined): -2.68%; for `O=C(Oc1cccc(NC2=NS(=O)(=O)c3ccccc32)c1)c1ccncc1`: 2.4%; for `O=C(c1c(F)cccc1F)N1CCN(c2ncc(Br)cn2)CC1`: -6.62%.
`Cc1cccc(N2C(=O)C3C(c4ccccc4)OC4(C(=O)c5ccccc5C4=O)C3C2=O)c1` (centres undefined): the inhibition was -11.8%.
For `O=c1onc(-c2c(F)cccc2F)n1-c1ccccc1Cl` the value was -3.28%.
For `CCOc1ccc(CN2CCN(Cc3ccc4cc(F)ccc4n3)CC2CCO)cc1` (centres undefined), the inhibition was -9.76%.
The same measure for `O=C(CN1CCC(NC(=O)C2CC2)CC1)Nc1ccccc1[N+](=O)[O-]`: -3.78%; for `c1cnc(N2CCN(c3ccc4ccccc4n3)CC2)nc1`: 71.6% (active).
For `Cc1ccc(N(CC(=O)Nc2cccc(N(C)S(C)(=O)=O)c2)S(C)(=O)=O)cc1` the value was -15.9%; for `CCOc1ccc(NC(=O)CC(Cc2ccc(Cl)cc2)C(=O)O)cc1` (centres undefined), -2.62%; for `COc1ccc(O)c(/C=N/N=C/c2cccc([N+](=O)[O-])c2)c1`, 1.13%.
Regarding `CCOC(=O)c1cc(C(=O)Nc2ccc(S(=O)(=O)Nc3ccc(OC)cc3)cc2)nn1C`, the inhibition is 5.33%.
For `O=C(CSc1nnc(-c2ccncc2)o1)NCc1ccc(Cl)cc1` the value was -9.29%.
